Test results reported in PubChem BioAssay (NCI).
About 83,000 compounds went through this panel and 20% of them were active in at least one assay; those are over-represented in the sample as a whole.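 In brief: 96-well plates, 48 h treatment, single concentration, percent growth endpoint.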 Values without a mark were called inactive. Active and inactive are the calls of the source. The calls were made as follows: active = growth percent below 10; inactive = the rest.

Experiments:
Experiment in all cases: NCI-60 one-dose screen, 48 h (100 = growth as untreated, 0 = no growth, -100 = all killed)
Conditions in all cases: 10 µM unless noted
NCI-H23 lung = system: NCI-H23 lung
NCI-H226 lung = system: NCI-H226 lung
NCI-H322M lung = system: NCI-H322M lung
HOP-62 NSCLC = system: HOP-62 NSCLC
NCI-H460 lung = system: NCI-H460 lung
HOP-92 NSCLC = system: HOP-92 NSCLC
NCI-H522 lung = system: NCI-H522 lung
A549/ATCC NSCLC = system: A549/ATCC NSCLC
786-0 renal = system: 786-0 renal
COLO 205 colon = system: COLO 205 colon
DU-145 prostate = system: DU-145 prostate
K-562 leukemia = system: K-562 leukemia
MALME-3M melanoma = system: MALME-3M melanoma
MDA-MB-231 breast = system: MDA-MB-231 breast
RXF 393 renal = system: RXF 393 renal
SF-268 CNS = system: SF-268 CNS
SF-295 CNS = system: SF-295 CNS
SF-539 CNS = system: SF-539 CNS
UACC-257 melanoma = system: UACC-257 melanoma
M14 melanoma = system: M14 melanoma

Compound	growth (NCI-H23 lung)	growth (NCI-H226 lung)	growth (NCI-H322M lung)	growth (HOP-62 NSCLC)	growth (NCI-H460 lung)	growth (HOP-92 NSCLC)	growth (NCI-H522 lung)	growth (A549/ATCC NSCLC)	growth (786-0 renal)	growth (COLO 205 colon)	growth (DU-145 prostate)	growth (K-562 leukemia)	growth (MALME-3M melanoma)	growth (MDA-MB-231 breast)	growth (RXF 393 renal)	growth (SF-268 CNS)	growth (SF-295 CNS)	growth (SF-539 CNS)	growth (UACC-257 melanoma)	growth (M14 melanoma)
COc1ccc(OC)c(Nc2nc(-c3c(C)nc4sccn34)cs2)c1	69.7%	65.7%	93.7%	75.7%	62.4%	97.6%	78.6%	74.6%	101%	100%	81.7%	27.8%	88.9%	71.1%	83.5%	102%	52.8%	75.7%	81%	78.6%
COc1ccc(-c2nsc3c2NC(=O)CC3c2cccc(F)c2)cc1 (stereo not given)	59%	76.5%	53.6%	60.2%	10.4%	52.7%	4.49% (active)	34.3%	80%	25.8%	53.7%	13.9%	42.7%	44.7%	50.9%	62%	61.5%	54.7%	65.7%	32.6%
C=C(C)C1CCC2(C(=O)O)CCC3(C)C(CCC4C5(C)CCC(O)C(C)(C)C5CCC43C)C12 (stereo not given)	-50.3% (active)	33.2%	6.5% (active)	-59.1% (active)	-22.5% (active)	-26.2% (active)	1.49% (active)	-53.5% (active)	-66.5% (active)	-45.3% (active)	-55.5% (active)	-34.1% (active)	-17.4% (active)	-8.05% (active)	-68.8% (active)	16.3%	-14.8% (active)	-54.1% (active)	-17.2% (active)	-49.9% (active)
COc1ccc(-c2oc(=O)ccc2-c2cc(OC)c(OC)c(OC)c2)cc1F	81.4%	82.9%	95.4%	67.3%	56.3%	62.6%	50.8%	27.8%	75.2%	57.5%	109%	26.7%	68.9%	77.3%	90.9%	95.3%	62.4%	80.4%	66.4%	60.8%
CC(=O)OC1Oc2ccccc2-c2oc3nc(=N)n(C)c-3cc21 (stereo not given)	103%	117%	123%	91.9%	112%	99.1%	98.1%	119%	103%	119%	191%	94.9%	119%	112%	144%	251%	125%	102%	113%	98.7%
Clc1ccc(-c2nc(Br)cn3ccnc23)cc1	85.5%	74.6%	93%	84.3%	91.5%	53.6%	84.6%	104%	97.7%	94.5%	91%	90.2%	103%	69.6%	90.4%	81.7%	93.4%	81.6%	95.8%	94.3%
Cc1cc(C)c([O-])c(CN(C)CCN(C)Cc2cc(C)cc(C)c2[O-])c1.O=C([O-])c1cccc(C(=O)[O-])n1.[Ti+4]	10.4%	31%	8.44% (active)	12.5%	-68.7% (active)	-53.1% (active)	-47% (active)	23.3%	11.9%	2.03% (active)	33.8%	-1.84% (active)	-45.7% (active)	44.6%	-43.5% (active)	23.9%	12.8%	7.18% (active)	19.8%	-49.8% (active)
COc1ccc2[nH]c(C(=O)OCc3ccc4c(Br)cc(Br)c(O)c4n3)cc2c1	-62.4% (active)	-64.7% (active)	43.1%	7.47% (active)	-75.1% (active)	-59.8% (active)	-68% (active)	-10.2% (active)	-81.8% (active)	-80.2% (active)	-94.6% (active)	1.4% (active)	-79.6% (active)	-73.6% (active)	-89.2% (active)	-70.8% (active)	72.3%	-91.9% (active)	-72.8% (active)	-64.1% (active)
